# Results reported in the supplement of paper PMC8728848.
# Shown is part of a subset that was picked to be rich in the strongest signals.
# B1: CPA (Cicer arietinum) (protein)
# chain: MAFSYLNLVLVTLTTLFFLQTTKVKSQKSVSFHITNFTISRPSITLQGTAEFLPNVLLLNDIEHPVFVVGRALYSKPITLWNNKTGKVASFVTSFTFDVQDLKKTVPGHGLVFFLAPSGSEIPFSSDGGNLGVVDGKNAFNRFVGVEFDNFVNSWDPKYSHVGINVNSLISTKTVKWNRVSGELVKVSIVYDSVSTTLTVIVTYKNGQISILSQLVDLKAVLPDTVNIGFSASTTLVSPRQLHNIHSWSFTSTFET
# Tests used:
# Test in all cases: glycan array binding signal (z-score within array); higher = stronger binding
# Conditions in all cases: glycan notation: IUPAC condensed, linker removed
# Gal(b1-4)GlcNAc6P = target: Gal(b1-4)GlcNAc6P
# Procedure, shortened: (§1)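 The Consortium for Functional Glycomics database supplied 3228 glycan arrays, of which those lacking an available protein sequence were dropped. The binding signal, a within-array Z-score, was averaged across arrays of the same protein sequence and across linkers. Negative scores can be read as non-binding.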
# Gal3S(b1-3)GalNAc = target: Gal3S(b1-3)GalNAc
# Procedure, shortened: as §1
# Gal6S(b1-4)Glc = target: Gal6S(b1-4)Glc
# Procedure, shortened: as §1
# [1] = target: GalNAc(b1-4)GlcNAc(b1-2)Man
# Procedure, shortened: as §1
# Glc(b1-6)Glc = target: Glc(b1-6)Glc
# Procedure, shortened: as §1
# [2] = target: GlcNAc(a1-4)Gal(b1-4)GlcNAc
# Procedure, shortened: as §1
# GlcNAc(b1-3)Man = target: GlcNAc(b1-3)Man
# Procedure, shortened: as §1
# Kdn(a2-3)Gal(b1-4)Glc = target: Kdn(a2-3)Gal(b1-4)Glc
# Procedure, shortened: as §1
# Kdn(a2-3)Gal(b1-4)GlcNAc = target: Kdn(a2-3)Gal(b1-4)GlcNAc
# Procedure, shortened: as §1
# [3] = target: Man(a1-2)Man(a1-3)[Man(a1-2)Man(a1-6)]Man
# Procedure, shortened: as §1
# Man(a1-3)[Man(a1-6)]Man = target: Man(a1-3)[Man(a1-6)]Man
# Procedure, shortened: as §1
# [4] = target: Man(a1-3)[Man(a1-6)]Man(a1-6)[Man(a1-2)Man(a1-3)]Man(b1-4)GlcNAc(b1-4)GlcNAc
# Procedure, shortened: as §1
# MurNAc(b1-4)GlcNAc = target: MurNAc(b1-4)GlcNAc
# Procedure, shortened: as §1
# Neu5Ac(a2-3)Gal = target: Neu5Ac(a2-3)Gal
# Procedure, shortened: as §1
# [5] = target: Neu5Ac(a2-3)Gal(b1-3)GalNAc(b1-3)Gal(a1-4)Gal(b1-4)Glc
# Procedure, shortened: as §1
# [6] = target: Neu5Ac(a2-3)Gal(b1-3)GlcNAc(b1-2)Man(a1-3)[GlcNAc(b1-4)][Neu5Ac(a2-3)Gal(b1-3)GlcNAc(b1-2)Man(a1-6)]Man(b1-4)GlcNAc(b1-4)GlcNAc
# Procedure, shortened: as §1
# [7] = target: Neu5Ac(a2-3)Gal(b1-4)GlcNAc(b1-3)Gal
# Procedure, shortened: as §1
# [8] = target: Neu5Ac(a2-3)Gal(b1-4)GlcNAc(b1-3)Gal(b1-4)GlcNAc(b1-3)Gal(b1-4)GlcNAc(b1-2)Man(a1-3)[Neu5Ac(a2-3)Gal(b1-4)GlcNAc(b1-3)Gal(b1-4)GlcNAc(b1-3)Gal(b1-4)GlcNAc(b1-2)Man(a1-6)]GalNAc
# Procedure, shortened: as §1
# [9] = target: Neu5Ac(a2-3)Gal(b1-4)[Fuc(a1-3)]GlcNAc(b1-3)GalNAc
# Procedure, shortened: as §1
# [10] = target: Neu5Ac(a2-3)[GalNAc(b1-4)]Gal(b1-4)Glc
# Procedure, shortened: as §1
# [11] = target: Neu5Ac(a2-6)Gal(b1-4)GlcNAc(b1-2)Man(a1-3)[Neu5Ac(a2-6)Gal(b1-4)GlcNAc(b1-2)Man(a1-6)]Man(b1-4)GlcNAc(b1-4)GlcNAc
# Procedure, shortened: as §1
# [12] = target: Neu5Ac(a2-6)Gal(b1-4)GlcNAc(b1-3)Gal(b1-4)GlcNAc(b1-3)[Neu5Ac(a2-6)Gal(b1-4)GlcNAc(b1-3)Gal(b1-4)GlcNAc(b1-6)]GalNAc
# Procedure, shortened: as §1
# [13] = target: Neu5Ac(a2-6)Gal(b1-4)GlcNAc(b1-3)[Neu5Ac(a2-6)Gal(b1-4)GlcNAc(b1-6)]GalNAc
# Procedure, shortened: as §1
# [14] = target: Neu5Ac(a2-6)GalNAc(b1-4)GlcNAc6S
# Procedure, shortened: as §1
# [15] = target: Neu5Ac(a2-6)GlcNAc(b1-4)GlcNAc(b1-4)GlcNAc
# Procedure, shortened: as §1
# [16] = target: Neu5Ac(a2-8)Neu5Ac(a2-3)Gal(b1-4)Glc
# Procedure, shortened: as §1
# [17] = target: Neu5Ac(a2-8)Neu5Ac(a2-3)Gal(b1-4)GlcNAc
# Procedure, shortened: as §1
# [18] = target: Neu5Ac(a2-8)Neu5Ac(a2-8)Neu5Ac(a2-3)Gal(b1-4)Glc
# Procedure, shortened: as §1
# [19] = target: Neu5Gc(a2-3)Gal(b1-4)GlcNAc
# Procedure, shortened: as §1
binder,measurement,setting,value
B1,glycan array binding signal (z-score),Gal(b1-4)GlcNAc6P,5.14
same,glycan array binding signal (z-score),Gal3S(b1-3)GalNAc,-0.183
same,glycan array binding signal (z-score),Gal6S(b1-4)Glc,0.138
same,glycan array binding signal (z-score),[1],1.55
same,glycan array binding signal (z-score),Glc(b1-6)Glc,-0.614
same,glycan array binding signal (z-score),[2],2.25
same,glycan array binding signal (z-score),GlcNAc(b1-3)Man,-0.558
same,glycan array binding signal (z-score),Kdn(a2-3)Gal(b1-4)Glc,-0.762
same,glycan array binding signal (z-score),Kdn(a2-3)Gal(b1-4)GlcNAc,-0.585
same,glycan array binding signal (z-score),[3],-0.461
same,glycan array binding signal (z-score),Man(a1-3)[Man(a1-6)]Man,-0.635
same,glycan array binding signal (z-score),[4],4.19
same,glycan array binding signal (z-score),MurNAc(b1-4)GlcNAc,0.406
same,glycan array binding signal (z-score),Neu5Ac(a2-3)Gal,-0.529
same,glycan array binding signal (z-score),[5],-0.601
same,glycan array binding signal (z-score),[6],-0.065
same,glycan array binding signal (z-score),[7],-0.66
same,glycan array binding signal (z-score),[8],6.81
same,glycan array binding signal (z-score),[9],-0.322
same,glycan array binding signal (z-score),[10],-0.34
same,glycan array binding signal (z-score),[11],-0.503
same,glycan array binding signal (z-score),[12],3.34
same,glycan array binding signal (z-score),[13],-0.588
same,glycan array binding signal (z-score),[14],-0.452
same,glycan array binding signal (z-score),[15],2.61
same,glycan array binding signal (z-score),[16],-0.501
same,glycan array binding signal (z-score),[17],-0.647
same,glycan array binding signal (z-score),[18],-0.579
same,glycan array binding signal (z-score),[19],-0.402
